Compounds without any hit were thinned out: in the full panel of roughly 83,000, 20% have a hit.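 Assay: single dose, 48 h. Readout: percent growth (0 = no net growth; negative = cell death). Active: <10.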 A number with no mark means an inactive call. Activity calls are given as the source filed them.
Key:
Experiment in all cases: NCI-60 one-dose screen, 48 h (100 = growth as untreated, 0 = no growth, -100 = all killed)
Conditions in all cases: 10 µM
[1] = test system: DU-145 prostate
[2] = test system: K-562 leukemia
[3] = test system: MALME-3M melanoma
[4] = test system: MDA-MB-231 breast
[5] = test system: RXF 393 renal
[6] = test system: SF-268 CNS
[7] = test system: SF-295 CNS
[8] = test system: SF-539 CNS
[9] = test system: UACC-257 melanoma
[10] = test system: M14 melanoma

Row | Compound | growth [1] | growth [2] | growth [3] | growth [4] | growth [5] [%] | growth [6] | growth [7] | growth [8] | growth [9] | growth [10]
1 | COCCOC(=O)c1ccc(C(C)C)cc1 | 103% | 106% | 92.7% | 102% | 124 | 99.1% | 104% | 99% | 81% | 93.2%
2 | Cc1cc(C)c(CC(=O)O)c(C)c1 | 101% | 95.2% | 97.8% | 120% | 123 | 98.6% | 102% | 108% | 106% | 98.9%
3 | Oc1ccc(Cc2ccccc2)c2cccnc12 | 28.9% | 13.3% | -0.436% (active) | 31% | 14.6 | 20% | 32.4% | 11.8% | 1.27% (active) | -29.8% (active)
4 | CSC(=N\N=C\c1ccc(N(C)C)cc1)/N=C/N(C)C | 117% | 111% | 104% | 106% | 95.1 | 111% | 84.6% | 96% | 100% | 104%
5 | CC1SC(N)=NC1=O (stereo not drawn) | 117% | 112% | 108% | 112% | 120 | 110% | 102% | 106% | 110% | 103%
6 | NC(=O)N/N=C\c1ccco1 | 131% | 100% | 114% | 110% | 109 | 112% | 132% | 109% | 85.1% | 104%
7 | COC(=O)/C=C/C(=O)NC(N)=O | 105% | 105% | 97.4% | 108% | 95.2 | 104% | 95.2% | 96.8% |  | 106%
8 | O=[N+]([O-])c1cccc(N=Nc2ccc(O)cc2O)c1 | 95.2% | 17.7% | 65.8% | 76.5% | 83.5 | 83.4% | 95.7% | 89.7% | 72.5% | 97%
9 | O=[N+]([O-])c1ccc(Sc2ccncn2)c([N+](=O)[O-])c1 | 85.4% | 26.3% | 86.6% | 84.1% | 81.7 | 89% | 113% | 22.9% | 64.7% | 8.79% (active)
10 | CN(C)c1ccc2nc3ccc(=N)cc-3sc2c1 | 86.7% | 20.1% | 8.19% (active) | 11.5% | 70.7 | 54.2% | 86.1% | -11.3% (active) | 13.9% | 24.7%
11 | Nc1nc(OCc2ccccc2)c2[nH]cnc2n1 | 99.2% | 80.4% | 98.3% | 97.9% | 98.8 | 109% | 96.8% | 89.7% | 97.8% | 90.6%
12 | C/C(=N\NC(=O)c1ccccc1N)c1ccccc1O | 45.6% | 34% | 50% | 44.7% | 74.9 | 39.3% | 12.8% | 32.5% |  | 38.9%
13 | S=C1CCCCCN1 | 110% | 107% | 107% | 111% | 123 | 99.6% | 102% | 96.8% | 97.8% | 105%
14 | O=C1OC(c2ccc(F)cc2)CC1CN1CCOCC1 (stereo not drawn) | 106% | 113% | 95.6% | 105% | 111 | 104% | 89.9% | 96.9% |  | 104%
15 | CCC(=O)Oc1ccc(OC)cc1 | 98.3% | 107% | 89.1% | 103% | 116 | 102% | 118% | 101% | 108% | 104%
16 | CCCCC(CC)COC(C)=O (stereo not drawn) | 106% | 95.1% | 96.4% | 106% | 117 | 96.6% | 99.3% | 92.1% | 104% | 102%
17 | COc1ccccc1NC(=O)c1cc2cc(Br)ccc2cc1O | 27% | 7.54% (active) | -1.45% (active) | 3.51% (active) | 39 | 17.8% | 11.3% | 0.0916% (active) | -21% (active) | 19.6%
18 | Cc1c(O)cnc2nn(-c3ccccc3)c(=N)n12 | 110% | 101% | 124% | 103% | 111 | 113% | 99.1% | 99.6% |  | 114%
19 | O=C(NCCNC(=O)c1ccc(Cl)cc1Cl)c1ccc(Cl)cc1Cl | 114% | 107% | 112% | 91.8% | 95 | 99.1% | 82.7% | 96.5% |  | 105%
20 | CC(=O)c1cc2c(cc1F)C(C)(C)CCC2(C)C | 108% | 96.2% | 123% | 103% | 113 | 95.4% | 120% | 96.2% | 96.3% | 98.9%
21 | NC(=S)NN=C1CCCC1 | 96.8% | 65.7% | 85.3% | 95% | 107 | 89.3% | 95.7% | 110% | 66.9% | 83.1%
22 | COc1ccc(C(=O)C(Br)C(Br)C(=O)O)cc1 (stereo not drawn) | 111% | 109% | 109% | 111% | 106 | 108% | 108% | 99.5% |  | 89.2%
23 | FC(F)(F)c1ccc2c(c1)N(CCCN1CCN(C3CC3)CC1)c1ccccc1S2 | 2.25% (active) | 24.5% | 96.7% | 83% | 80.7 | -4.95% (active) | 3.21% (active) | 94.2% | 74.4% | 34.3%
24 | O=C(O)c1cccc([N+](=O)[O-])c1 | 104% | 96% | 105% | 102% | 117 | 100% | 94.9% | 103% | 107% | 104%
25 | C#Cc1cccc(NC(=O)c2ccc(Cl)cc2Cl)c1 | 112% | 85.5% | 108% | 118% | 105 | 98.9% | 107% | 95.7% | 108% | 98%
26 | O=C(O)c1ccnc(Br)c1 | 111% | 109% | 107% | 115% | 106 | 107% | 100% | 97.5% | 104% | 107%
27 | CNC(=O)c1ccccc1CC1(O)c2ccccc2Oc2ccccc21 | 61.3% | 22% | 29.9% | 66.3% | 61.3 | 57.7% | 36.8% | 56.5% | 58% | 42.2%
28 | c1cc2cccc3c4cccc5cccc(c(c1)c23)c54 | 115% | 110% | 119% | 94.4% | 106 | 101% | 118% | 99% | 125% | 106%
29 | OC1OC(COC(c2ccccc2)(c2ccccc2)c2ccccc2)C(O)C(O)C1O (stereo not drawn) | 107% | 95.4% | 90.6% | 91.9% | 95.8 | 97.7% | 96.8% | 102% |  | 105%
30 | COc1cc2cc(c1Cl)N(C)C(=O)C[C@H](OC(=O)[C@H](C)N(C)C(C)=O)[C@]1(C)O[C@H]1[C@H](C)[C@@H]1C[C@@](O)(NC(=O)O1)[C@H](OC)C=C/C=C(\C)C2 | -40.4% (active) | -2.18% (active) | 33.7% | -13.1% (active) | 13.3 | 23.5% | -13.8% (active) | -23.5% (active) | 12.4% | -26.2% (active)
